# Legend:
# Experiment in all cases: DAPPL (digital affinity profiling via proximity ligation, sequencing); 10 mM Tris-HCl pH 7.5, 50 mM NaCl, 1 mM DTT, 4% glycerol, room temperature, 30 min; GST-TFs on glutathione beads, 16-mer random dsDNA library, 0.1% formaldehyde crosslink after washing; high values mean tight binding
# FLI1 = molecular target: T1, FLI1 (Homo sapiens, UniProt Q01543 1-452); settings: protein: recombinant; tags: N-terminal GST; dsDNA, one strand shown
# T1 sequence: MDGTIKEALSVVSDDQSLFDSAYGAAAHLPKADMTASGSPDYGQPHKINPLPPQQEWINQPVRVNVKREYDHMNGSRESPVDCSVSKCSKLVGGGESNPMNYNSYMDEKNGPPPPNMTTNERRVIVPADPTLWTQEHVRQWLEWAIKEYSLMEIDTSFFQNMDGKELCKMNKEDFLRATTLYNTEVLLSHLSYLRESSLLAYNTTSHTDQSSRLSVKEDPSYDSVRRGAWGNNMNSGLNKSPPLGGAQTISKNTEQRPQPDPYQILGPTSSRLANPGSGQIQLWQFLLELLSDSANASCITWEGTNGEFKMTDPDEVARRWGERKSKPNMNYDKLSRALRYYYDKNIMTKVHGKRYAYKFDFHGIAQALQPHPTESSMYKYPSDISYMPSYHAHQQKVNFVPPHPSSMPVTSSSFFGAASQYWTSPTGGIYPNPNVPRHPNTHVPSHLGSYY
# Summary of the method: (§1)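 After expression in yeast as GST fusions, human transcription factors were bound to glutathione beads, DNA-barcoded and mixed with a tag-only sample. The pools were incubated with 200 nmole of a 16-mer random double-stranded DNA library in Tris/NaCl/DTT/glycerol buffer (30 min, room temperature), washed and crosslinked with 0.1% formaldehyde. Proximity ligation with BsaI/T4 ligase ran for 1 h at 37 °C, before PCR amplification and sequencing on an Illumina NextSeq500. Binding signal is a hexamer's read frequency for a factor divided by its frequency for the tag-only sample.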
# ELK1 = molecular target: T2, ELK1 (Homo sapiens, UniProt P19419 1-428); settings: protein: recombinant; tags: N-terminal GST; dsDNA, one strand shown
# T2 sequence: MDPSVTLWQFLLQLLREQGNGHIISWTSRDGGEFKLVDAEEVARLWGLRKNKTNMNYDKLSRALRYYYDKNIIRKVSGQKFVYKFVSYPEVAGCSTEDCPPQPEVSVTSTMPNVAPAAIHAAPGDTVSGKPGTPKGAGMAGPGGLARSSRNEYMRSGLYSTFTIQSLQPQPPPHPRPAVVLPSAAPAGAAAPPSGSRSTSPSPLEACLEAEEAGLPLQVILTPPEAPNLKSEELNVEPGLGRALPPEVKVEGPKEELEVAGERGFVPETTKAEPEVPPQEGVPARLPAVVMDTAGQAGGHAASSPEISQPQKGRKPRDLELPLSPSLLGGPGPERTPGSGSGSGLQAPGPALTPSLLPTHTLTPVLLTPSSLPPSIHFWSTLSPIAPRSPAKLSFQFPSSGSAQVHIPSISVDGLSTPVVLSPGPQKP
# Summary of the method: as §1
# GABPA = molecular target: T3, GABPA (Homo sapiens, UniProt Q06546 1-454); settings: protein: recombinant; tags: N-terminal GST; dsDNA, one strand shown
# T3 sequence: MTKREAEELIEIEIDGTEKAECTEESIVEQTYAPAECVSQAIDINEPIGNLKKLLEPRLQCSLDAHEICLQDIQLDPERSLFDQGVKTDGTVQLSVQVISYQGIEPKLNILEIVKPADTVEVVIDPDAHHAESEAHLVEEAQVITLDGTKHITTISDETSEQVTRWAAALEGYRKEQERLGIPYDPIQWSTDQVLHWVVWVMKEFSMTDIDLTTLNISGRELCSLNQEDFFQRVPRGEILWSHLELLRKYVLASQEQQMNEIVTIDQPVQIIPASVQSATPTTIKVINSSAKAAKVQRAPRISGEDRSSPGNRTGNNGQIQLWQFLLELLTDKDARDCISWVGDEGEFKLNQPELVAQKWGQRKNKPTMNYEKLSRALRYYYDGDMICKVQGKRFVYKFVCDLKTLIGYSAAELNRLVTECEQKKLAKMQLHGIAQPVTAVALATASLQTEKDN
# Summary of the method: as §1
# ERG = molecular target: T4, ERG (Homo sapiens, UniProt P11308 1-479); settings: protein: recombinant; tags: N-terminal GST; dsDNA, one strand shown
# T4 sequence: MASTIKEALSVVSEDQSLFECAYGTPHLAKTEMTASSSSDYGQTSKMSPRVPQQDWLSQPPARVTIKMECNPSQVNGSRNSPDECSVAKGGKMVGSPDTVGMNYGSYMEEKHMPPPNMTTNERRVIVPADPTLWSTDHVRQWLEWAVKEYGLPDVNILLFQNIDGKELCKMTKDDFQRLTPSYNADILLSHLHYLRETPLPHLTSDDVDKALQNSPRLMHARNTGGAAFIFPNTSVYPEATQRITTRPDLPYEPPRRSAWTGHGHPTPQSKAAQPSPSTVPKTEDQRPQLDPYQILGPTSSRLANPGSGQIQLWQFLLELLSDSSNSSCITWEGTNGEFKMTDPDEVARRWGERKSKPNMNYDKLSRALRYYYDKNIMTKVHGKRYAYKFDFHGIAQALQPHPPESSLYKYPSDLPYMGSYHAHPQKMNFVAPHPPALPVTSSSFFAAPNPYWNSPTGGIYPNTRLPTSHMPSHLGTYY
# Summary of the method: as §1
# ELF1 = ELF1 (Homo sapiens, UniProt P32519 1-619); settings: protein: recombinant; tags: N-terminal GST; dsDNA, one strand shown
# Summary of the method: as §1
# EHF = molecular target: T5, EHF (Homo sapiens, UniProt Q9NZC4 1-300); settings: protein: recombinant; tags: N-terminal GST; dsDNA, one strand shown
# T5 sequence: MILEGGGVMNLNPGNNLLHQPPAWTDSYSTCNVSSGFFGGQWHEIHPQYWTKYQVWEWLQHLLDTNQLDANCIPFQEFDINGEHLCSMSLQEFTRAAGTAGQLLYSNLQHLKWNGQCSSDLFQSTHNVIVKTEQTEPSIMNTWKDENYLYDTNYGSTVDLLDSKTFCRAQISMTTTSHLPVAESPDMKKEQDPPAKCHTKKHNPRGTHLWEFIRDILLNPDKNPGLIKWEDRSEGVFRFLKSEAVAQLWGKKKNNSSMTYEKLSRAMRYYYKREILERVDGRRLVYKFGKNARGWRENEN
# Summary of the method: as §1
# SPI1 = SPI1 (Homo sapiens, UniProt P17947 1-270); settings: protein: recombinant; tags: N-terminal GST; dsDNA, one strand shown
# Summary of the method: as §1
# SPIB = SPIB (Homo sapiens, UniProt Q01892 1-262); settings: protein: recombinant; tags: N-terminal GST; dsDNA, one strand shown
# Summary of the method: as §1
# ELK3 = molecular target: T6, ELK3 (Homo sapiens, UniProt P41970 1-407); settings: protein: recombinant; tags: N-terminal GST; dsDNA, one strand shown
# T6 sequence: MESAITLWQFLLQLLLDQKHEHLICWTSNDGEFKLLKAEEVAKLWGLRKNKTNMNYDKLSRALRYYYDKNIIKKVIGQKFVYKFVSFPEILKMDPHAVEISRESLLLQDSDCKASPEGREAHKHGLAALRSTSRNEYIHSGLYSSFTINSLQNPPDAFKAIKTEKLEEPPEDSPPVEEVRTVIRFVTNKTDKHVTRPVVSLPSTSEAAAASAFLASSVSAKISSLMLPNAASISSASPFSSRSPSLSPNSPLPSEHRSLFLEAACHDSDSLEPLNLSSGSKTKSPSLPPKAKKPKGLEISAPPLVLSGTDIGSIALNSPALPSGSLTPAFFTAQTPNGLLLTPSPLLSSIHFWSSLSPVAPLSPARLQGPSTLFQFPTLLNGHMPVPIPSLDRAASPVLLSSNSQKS
# Summary of the method: as §1
# FEV = molecular target: T7, FEV (Homo sapiens, UniProt Q99581 1-238); settings: protein: recombinant; tags: N-terminal GST; dsDNA, one strand shown
# T7 sequence: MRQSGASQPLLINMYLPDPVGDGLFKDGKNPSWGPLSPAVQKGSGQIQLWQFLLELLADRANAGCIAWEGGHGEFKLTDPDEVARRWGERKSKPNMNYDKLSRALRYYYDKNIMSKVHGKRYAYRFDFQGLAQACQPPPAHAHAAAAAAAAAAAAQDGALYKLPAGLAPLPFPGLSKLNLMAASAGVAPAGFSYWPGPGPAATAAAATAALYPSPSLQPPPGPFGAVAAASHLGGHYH
# Summary of the method: as §1
# ETV5 = ETV5 (Homo sapiens, UniProt P41161 1-510); settings: protein: recombinant; tags: N-terminal GST; dsDNA, one strand shown
# Summary of the method: as §1
# HSF1 = HSF1 (Homo sapiens, UniProt Q00613 1-529); settings: protein: recombinant; tags: N-terminal GST; chain copies: 3; dsDNA, one strand shown
# Summary of the method: as §1
# SPIC = molecular target: T8, SPIC (Homo sapiens, UniProt Q8N5J4 1-248); settings: protein: recombinant; tags: N-terminal GST; dsDNA, one strand shown
# T8 sequence: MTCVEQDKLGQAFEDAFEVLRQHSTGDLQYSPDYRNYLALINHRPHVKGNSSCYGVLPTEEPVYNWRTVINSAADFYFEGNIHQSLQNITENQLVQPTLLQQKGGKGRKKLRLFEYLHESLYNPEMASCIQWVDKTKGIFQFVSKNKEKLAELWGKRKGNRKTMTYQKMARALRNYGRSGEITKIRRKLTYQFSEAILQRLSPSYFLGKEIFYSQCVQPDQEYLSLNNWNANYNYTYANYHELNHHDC
# Summary of the method: as §1
# ELF4 = ELF4 (Homo sapiens, UniProt Q99607 1-663); settings: protein: recombinant; tags: N-terminal GST; dsDNA, one strand shown
# Summary of the method: as §1
# ELK4 = molecular target: T9, ELK4 (Homo sapiens, UniProt P28324-2 1-405); settings: protein: recombinant; tags: N-terminal GST; dsDNA, one strand shown
# T9 sequence: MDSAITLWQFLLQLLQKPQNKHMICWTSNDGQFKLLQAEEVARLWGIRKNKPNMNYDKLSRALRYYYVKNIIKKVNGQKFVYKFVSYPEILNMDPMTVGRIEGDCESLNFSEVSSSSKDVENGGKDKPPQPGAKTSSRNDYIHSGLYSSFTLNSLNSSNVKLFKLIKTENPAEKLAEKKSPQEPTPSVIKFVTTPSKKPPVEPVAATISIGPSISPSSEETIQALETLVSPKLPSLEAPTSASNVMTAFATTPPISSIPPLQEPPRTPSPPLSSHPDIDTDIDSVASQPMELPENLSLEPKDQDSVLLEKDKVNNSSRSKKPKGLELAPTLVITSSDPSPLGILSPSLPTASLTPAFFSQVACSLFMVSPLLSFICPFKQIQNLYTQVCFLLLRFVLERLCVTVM
# Summary of the method: as §1
# ETV2 = molecular target: T10, ETV2 (Homo sapiens, UniProt O00321 1-342); settings: protein: recombinant; tags: N-terminal GST; dsDNA, one strand shown
# T10 sequence: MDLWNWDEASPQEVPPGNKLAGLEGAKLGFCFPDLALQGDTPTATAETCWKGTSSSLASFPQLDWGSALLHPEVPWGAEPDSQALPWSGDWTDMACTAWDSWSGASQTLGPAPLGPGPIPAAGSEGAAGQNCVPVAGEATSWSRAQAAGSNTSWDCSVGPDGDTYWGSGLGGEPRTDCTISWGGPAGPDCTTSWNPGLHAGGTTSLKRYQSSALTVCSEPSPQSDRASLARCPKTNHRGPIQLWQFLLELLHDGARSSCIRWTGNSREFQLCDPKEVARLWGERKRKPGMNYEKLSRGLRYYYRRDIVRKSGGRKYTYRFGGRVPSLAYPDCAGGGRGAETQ
# Summary of the method: as §1
# ELF3 = molecular target: T11, ELF3 (Homo sapiens, UniProt P78545 1-371); settings: protein: recombinant; tags: N-terminal GST; dsDNA, one strand shown
# T11 sequence: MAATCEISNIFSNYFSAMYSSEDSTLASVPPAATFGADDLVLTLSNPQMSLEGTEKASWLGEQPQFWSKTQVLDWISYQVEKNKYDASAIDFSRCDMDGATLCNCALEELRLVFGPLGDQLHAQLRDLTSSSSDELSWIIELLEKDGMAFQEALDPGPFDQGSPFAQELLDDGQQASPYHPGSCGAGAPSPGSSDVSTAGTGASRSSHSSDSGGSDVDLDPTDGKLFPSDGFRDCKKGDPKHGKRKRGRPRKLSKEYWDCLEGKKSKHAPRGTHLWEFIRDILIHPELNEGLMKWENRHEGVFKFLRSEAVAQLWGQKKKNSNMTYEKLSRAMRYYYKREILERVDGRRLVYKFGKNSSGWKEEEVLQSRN
# Summary of the method: as §1
# CRX = CRX (Homo sapiens, UniProt O43186 1-299); settings: protein: recombinant; tags: N-terminal GST; dsDNA, one strand shown
# Summary of the method: as §1
# ETV1 = ETV1 (Homo sapiens, UniProt P50549 1-477); settings: protein: recombinant; tags: N-terminal GST; dsDNA, one strand shown
# Summary of the method: as §1
# Chain of ETV1 (P50549 whole entry): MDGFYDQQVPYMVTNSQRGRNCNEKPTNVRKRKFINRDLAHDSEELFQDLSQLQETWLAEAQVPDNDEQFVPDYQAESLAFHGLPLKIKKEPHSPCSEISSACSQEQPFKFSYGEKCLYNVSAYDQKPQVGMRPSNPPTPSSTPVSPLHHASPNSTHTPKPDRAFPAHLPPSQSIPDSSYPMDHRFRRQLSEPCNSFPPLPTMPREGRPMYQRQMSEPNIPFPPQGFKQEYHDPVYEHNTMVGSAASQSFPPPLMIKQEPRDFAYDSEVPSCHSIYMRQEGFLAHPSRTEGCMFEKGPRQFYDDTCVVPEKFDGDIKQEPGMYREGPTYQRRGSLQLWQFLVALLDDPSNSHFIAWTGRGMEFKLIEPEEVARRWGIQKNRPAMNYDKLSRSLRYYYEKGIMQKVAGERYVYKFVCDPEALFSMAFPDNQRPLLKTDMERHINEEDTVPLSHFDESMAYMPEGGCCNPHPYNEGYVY
# Chain of SPIB (Q01892 whole entry): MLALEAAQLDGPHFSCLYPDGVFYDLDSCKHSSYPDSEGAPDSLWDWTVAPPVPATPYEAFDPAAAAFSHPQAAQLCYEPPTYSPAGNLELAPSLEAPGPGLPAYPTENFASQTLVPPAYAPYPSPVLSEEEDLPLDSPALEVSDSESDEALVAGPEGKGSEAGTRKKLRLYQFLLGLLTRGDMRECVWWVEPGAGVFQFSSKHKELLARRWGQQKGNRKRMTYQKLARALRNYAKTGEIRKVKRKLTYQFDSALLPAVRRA
# Chain of ELF1 (P32519 whole entry): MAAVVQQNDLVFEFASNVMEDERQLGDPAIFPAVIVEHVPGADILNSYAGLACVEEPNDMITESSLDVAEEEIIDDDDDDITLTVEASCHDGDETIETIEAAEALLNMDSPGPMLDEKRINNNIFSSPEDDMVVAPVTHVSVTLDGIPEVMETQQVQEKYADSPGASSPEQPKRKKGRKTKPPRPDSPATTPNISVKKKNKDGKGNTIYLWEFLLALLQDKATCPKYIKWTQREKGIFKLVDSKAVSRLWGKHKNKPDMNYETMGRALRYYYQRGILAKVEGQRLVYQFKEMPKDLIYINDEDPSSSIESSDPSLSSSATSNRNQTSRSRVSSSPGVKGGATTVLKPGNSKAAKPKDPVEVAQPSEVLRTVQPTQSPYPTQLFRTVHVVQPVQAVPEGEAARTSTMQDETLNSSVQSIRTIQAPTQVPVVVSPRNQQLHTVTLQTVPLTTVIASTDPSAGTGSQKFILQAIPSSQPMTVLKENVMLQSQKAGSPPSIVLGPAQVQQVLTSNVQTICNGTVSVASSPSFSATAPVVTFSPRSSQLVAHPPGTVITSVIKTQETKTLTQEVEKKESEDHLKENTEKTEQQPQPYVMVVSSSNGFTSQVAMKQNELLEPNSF
# Chain of HSF1 (Q00613 whole entry): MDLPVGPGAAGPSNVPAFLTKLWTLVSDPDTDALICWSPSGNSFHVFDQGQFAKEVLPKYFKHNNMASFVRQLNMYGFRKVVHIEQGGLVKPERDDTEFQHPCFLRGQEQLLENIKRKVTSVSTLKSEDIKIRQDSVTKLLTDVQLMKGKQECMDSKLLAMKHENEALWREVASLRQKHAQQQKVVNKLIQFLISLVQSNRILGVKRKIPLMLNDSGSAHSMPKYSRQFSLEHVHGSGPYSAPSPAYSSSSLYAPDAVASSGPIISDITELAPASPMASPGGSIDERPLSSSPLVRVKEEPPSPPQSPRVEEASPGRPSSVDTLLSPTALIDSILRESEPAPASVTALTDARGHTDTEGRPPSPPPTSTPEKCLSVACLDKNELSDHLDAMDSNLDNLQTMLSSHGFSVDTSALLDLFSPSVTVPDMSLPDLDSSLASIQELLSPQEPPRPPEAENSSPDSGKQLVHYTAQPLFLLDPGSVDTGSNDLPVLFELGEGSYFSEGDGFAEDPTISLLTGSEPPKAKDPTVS
# Chain of ETV5 (P41161 whole entry): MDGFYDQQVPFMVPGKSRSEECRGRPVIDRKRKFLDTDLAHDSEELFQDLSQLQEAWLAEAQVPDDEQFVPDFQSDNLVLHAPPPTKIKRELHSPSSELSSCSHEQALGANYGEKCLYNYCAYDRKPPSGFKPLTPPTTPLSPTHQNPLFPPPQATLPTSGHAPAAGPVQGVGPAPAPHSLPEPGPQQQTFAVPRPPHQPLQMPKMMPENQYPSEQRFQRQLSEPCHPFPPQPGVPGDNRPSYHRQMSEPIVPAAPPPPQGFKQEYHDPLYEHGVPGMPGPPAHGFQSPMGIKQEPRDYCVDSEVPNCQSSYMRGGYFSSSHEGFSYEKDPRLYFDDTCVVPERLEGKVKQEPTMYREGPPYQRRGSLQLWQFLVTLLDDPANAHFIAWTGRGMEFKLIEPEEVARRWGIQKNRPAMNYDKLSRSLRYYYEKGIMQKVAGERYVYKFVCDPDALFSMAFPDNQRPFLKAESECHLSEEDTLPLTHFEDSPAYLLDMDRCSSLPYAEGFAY
# Chain of ELF4 (Q99607 whole entry): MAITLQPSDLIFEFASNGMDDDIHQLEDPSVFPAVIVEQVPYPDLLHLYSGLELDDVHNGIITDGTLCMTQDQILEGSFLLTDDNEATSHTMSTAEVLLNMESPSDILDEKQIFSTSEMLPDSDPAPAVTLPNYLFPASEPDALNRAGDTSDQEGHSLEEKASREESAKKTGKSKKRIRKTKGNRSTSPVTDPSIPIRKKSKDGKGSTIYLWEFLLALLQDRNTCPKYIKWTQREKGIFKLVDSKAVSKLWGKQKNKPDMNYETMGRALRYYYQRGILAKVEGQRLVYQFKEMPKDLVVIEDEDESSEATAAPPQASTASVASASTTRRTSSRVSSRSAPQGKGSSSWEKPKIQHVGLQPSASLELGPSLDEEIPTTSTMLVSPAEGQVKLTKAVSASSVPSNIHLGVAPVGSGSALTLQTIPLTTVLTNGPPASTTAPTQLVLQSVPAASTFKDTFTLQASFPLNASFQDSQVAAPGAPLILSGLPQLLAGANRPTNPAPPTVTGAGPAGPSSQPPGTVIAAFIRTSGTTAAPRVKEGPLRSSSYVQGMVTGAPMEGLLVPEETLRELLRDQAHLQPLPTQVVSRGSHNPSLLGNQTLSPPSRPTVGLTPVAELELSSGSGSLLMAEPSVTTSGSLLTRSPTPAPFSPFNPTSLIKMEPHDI
# Chain of CRX (O43186 whole entry): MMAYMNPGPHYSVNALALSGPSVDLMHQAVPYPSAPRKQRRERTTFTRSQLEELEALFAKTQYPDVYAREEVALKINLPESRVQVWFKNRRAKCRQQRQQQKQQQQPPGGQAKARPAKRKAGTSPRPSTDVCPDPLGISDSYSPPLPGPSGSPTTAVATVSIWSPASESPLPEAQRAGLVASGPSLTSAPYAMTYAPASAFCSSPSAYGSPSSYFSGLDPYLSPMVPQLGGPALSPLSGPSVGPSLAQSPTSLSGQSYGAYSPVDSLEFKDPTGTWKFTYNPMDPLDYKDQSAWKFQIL
sequence,measurement,setting,value
AATCCT,binding signal,FLI1,"1.46 fold enrichment (6-mer frequency, TF over GST control)"
same,binding signal,ELK1,"1.31 fold enrichment (6-mer frequency, TF over GST control)"
same,binding signal,GABPA,"1.34 fold enrichment (6-mer frequency, TF over GST control)"
same,binding signal,ERG,"1.41 fold enrichment (6-mer frequency, TF over GST control)"
same,binding signal,ELF1,"1.36 fold enrichment (6-mer frequency, TF over GST control)"
same,binding signal,EHF,"1.33 fold enrichment (6-mer frequency, TF over GST control)"
same,binding signal,SPI1,"1.37 fold enrichment (6-mer frequency, TF over GST control)"
same,binding signal,SPIB,"1.38 fold enrichment (6-mer frequency, TF over GST control)"
same,binding signal,ELK3,"1.46 fold enrichment (6-mer frequency, TF over GST control)"
same,binding signal,FEV,"1.32 fold enrichment (6-mer frequency, TF over GST control)"
same,binding signal,ETV5,"1.43 fold enrichment (6-mer frequency, TF over GST control)"
same,binding signal,HSF1,"2.25 fold enrichment (6-mer frequency, TF over GST control)"
same,binding signal,SPIC,"1.3 fold enrichment (6-mer frequency, TF over GST control)"
same,binding signal,ELF4,"1.27 fold enrichment (6-mer frequency, TF over GST control)"
same,binding signal,ELK4,"1.33 fold enrichment (6-mer frequency, TF over GST control)"
same,binding signal,ETV2,"1.34 fold enrichment (6-mer frequency, TF over GST control)"
same,binding signal,ELF3,"1.25 fold enrichment (6-mer frequency, TF over GST control)"
same,binding signal,CRX,"3.32 fold enrichment (6-mer frequency, TF over GST control)"
same,binding signal,ETV1,"1.35 fold enrichment (6-mer frequency, TF over GST control)"
